# PMC7862700, “An all-to-all approach to the identification of sequence-specific readers for epigenetic DNA modifications on cytosine”
# How the values were obtained:
# Assay in all cases: DAPPL (digital affinity profiling via proximity ligation, sequencing); 10 mM Tris-HCl pH 7.5, 50 mM NaCl, 1 mM DTT, 4% glycerol, room temperature, 30 min; GST-TFs on glutathione beads, 16-mer random dsDNA library, 0.1% formaldehyde crosslink after washing; high values mean tight binding
# FEV = molecular target: T1, FEV (Homo sapiens, UniProt Q99581 1-238); settings: protein: recombinant; tags: N-terminal GST; dsDNA, one strand shown
# T1 sequence: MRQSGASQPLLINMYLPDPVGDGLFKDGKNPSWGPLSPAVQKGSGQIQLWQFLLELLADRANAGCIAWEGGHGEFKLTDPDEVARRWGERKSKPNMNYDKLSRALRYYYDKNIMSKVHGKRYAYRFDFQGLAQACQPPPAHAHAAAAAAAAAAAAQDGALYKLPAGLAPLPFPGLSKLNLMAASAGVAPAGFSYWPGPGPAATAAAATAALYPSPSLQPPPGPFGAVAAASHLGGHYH
# Summary of the method: (§1)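 Binding signal is each hexamer's read frequency for a factor divided by its frequency in the tag-only sample. The factors were GST-fused human transcription factors from yeast, captured on glutathione beads, DNA-barcoded and pooled with that sample. Pools were incubated with 200 nmole of a random double-stranded 16-mer DNA library in Tris/NaCl/DTT/glycerol buffer at room temperature for 30 min, then washed, crosslinked with 0.1% formaldehyde, proximity-ligated with BsaI/T4 ligase (1 h, 37 °C), PCR-amplified and sequenced on an Illumina NextSeq500.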
# ETV5 = ETV5 (Homo sapiens, UniProt P41161 1-510); settings: protein: recombinant; tags: N-terminal GST; dsDNA, one strand shown
# Summary of the method: as §1
# HSF1 = HSF1 (Homo sapiens, UniProt Q00613 1-529); settings: protein: recombinant; tags: N-terminal GST; chain copies: 3; dsDNA, one strand shown
# Summary of the method: as §1
# SPIC = molecular target: T2, SPIC (Homo sapiens, UniProt Q8N5J4 1-248); settings: protein: recombinant; tags: N-terminal GST; dsDNA, one strand shown
# T2 sequence: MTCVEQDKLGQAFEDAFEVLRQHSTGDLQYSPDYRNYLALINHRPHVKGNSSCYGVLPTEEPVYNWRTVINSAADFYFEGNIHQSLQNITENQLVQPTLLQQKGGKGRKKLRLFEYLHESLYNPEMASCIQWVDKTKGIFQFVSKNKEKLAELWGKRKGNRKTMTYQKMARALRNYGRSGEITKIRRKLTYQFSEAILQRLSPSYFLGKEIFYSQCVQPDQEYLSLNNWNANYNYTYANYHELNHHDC
# Summary of the method: as §1
# ELF4 = ELF4 (Homo sapiens, UniProt Q99607 1-663); settings: protein: recombinant; tags: N-terminal GST; dsDNA, one strand shown
# Summary of the method: as §1
# ELK4 = molecular target: T3, ELK4 (Homo sapiens, UniProt P28324-2 1-405); settings: protein: recombinant; tags: N-terminal GST; dsDNA, one strand shown
# T3 sequence: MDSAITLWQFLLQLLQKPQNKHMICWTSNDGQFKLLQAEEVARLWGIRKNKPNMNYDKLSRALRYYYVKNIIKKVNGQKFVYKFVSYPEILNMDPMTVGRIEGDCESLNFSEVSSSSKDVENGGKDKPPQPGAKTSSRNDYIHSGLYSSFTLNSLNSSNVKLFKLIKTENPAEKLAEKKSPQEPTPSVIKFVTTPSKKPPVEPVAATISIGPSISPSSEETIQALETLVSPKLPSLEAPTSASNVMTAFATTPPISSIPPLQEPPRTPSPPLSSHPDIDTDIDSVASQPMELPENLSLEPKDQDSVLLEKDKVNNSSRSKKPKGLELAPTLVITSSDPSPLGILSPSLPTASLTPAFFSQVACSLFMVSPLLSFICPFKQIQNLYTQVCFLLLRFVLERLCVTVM
# Summary of the method: as §1
# ETV2 = molecular target: T4, ETV2 (Homo sapiens, UniProt O00321 1-342); settings: protein: recombinant; tags: N-terminal GST; dsDNA, one strand shown
# T4 sequence: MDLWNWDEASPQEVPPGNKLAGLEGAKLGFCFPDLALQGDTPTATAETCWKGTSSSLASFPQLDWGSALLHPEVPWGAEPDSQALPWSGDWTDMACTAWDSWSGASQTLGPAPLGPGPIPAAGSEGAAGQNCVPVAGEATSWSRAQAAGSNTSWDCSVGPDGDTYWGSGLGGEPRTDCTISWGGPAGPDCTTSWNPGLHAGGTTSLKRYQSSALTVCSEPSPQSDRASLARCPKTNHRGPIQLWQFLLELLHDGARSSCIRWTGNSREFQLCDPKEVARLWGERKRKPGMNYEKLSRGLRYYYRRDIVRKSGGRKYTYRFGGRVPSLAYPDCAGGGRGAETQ
# Summary of the method: as §1
# ELF3 = molecular target: T5, ELF3 (Homo sapiens, UniProt P78545 1-371); settings: protein: recombinant; tags: N-terminal GST; dsDNA, one strand shown
# T5 sequence: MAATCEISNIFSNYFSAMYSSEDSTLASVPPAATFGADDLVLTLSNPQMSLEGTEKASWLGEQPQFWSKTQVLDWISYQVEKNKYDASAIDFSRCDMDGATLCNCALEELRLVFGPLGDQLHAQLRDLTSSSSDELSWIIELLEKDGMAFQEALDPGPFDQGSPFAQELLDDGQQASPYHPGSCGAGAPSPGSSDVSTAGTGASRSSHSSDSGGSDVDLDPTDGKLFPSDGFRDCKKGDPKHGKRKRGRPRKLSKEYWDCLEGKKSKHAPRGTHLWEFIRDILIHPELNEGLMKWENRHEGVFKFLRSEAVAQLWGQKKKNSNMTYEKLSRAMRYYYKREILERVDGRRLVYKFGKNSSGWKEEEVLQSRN
# Summary of the method: as §1
# CRX = CRX (Homo sapiens, UniProt O43186 1-299); settings: protein: recombinant; tags: N-terminal GST; dsDNA, one strand shown
# Summary of the method: as §1
# ETV1 = ETV1 (Homo sapiens, UniProt P50549 1-477); settings: protein: recombinant; tags: N-terminal GST; dsDNA, one strand shown
# Summary of the method: as §1
# ERF = molecular target: T6, ERF (Homo sapiens, UniProt P50548 1-548); settings: protein: recombinant; tags: N-terminal GST; dsDNA, one strand shown
# T6 sequence: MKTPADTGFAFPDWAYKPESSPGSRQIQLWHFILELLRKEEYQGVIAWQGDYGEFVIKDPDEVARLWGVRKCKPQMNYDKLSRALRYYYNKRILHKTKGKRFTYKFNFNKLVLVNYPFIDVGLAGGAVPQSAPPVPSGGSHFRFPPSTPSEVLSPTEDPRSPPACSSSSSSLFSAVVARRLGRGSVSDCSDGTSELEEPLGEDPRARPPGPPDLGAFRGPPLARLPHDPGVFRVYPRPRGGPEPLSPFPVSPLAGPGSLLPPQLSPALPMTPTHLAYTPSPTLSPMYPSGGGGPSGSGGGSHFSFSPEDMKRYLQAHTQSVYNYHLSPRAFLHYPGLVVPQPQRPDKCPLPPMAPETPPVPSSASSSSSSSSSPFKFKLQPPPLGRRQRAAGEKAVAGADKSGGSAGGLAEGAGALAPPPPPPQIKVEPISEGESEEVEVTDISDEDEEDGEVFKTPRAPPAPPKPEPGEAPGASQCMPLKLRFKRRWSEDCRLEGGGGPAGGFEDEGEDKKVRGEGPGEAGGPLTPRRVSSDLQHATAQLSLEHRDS
# Summary of the method: as §1
# ETV3L = molecular target: T7, ETV3L (Homo sapiens, UniProt Q6ZN32 1-361); settings: protein: recombinant; tags: N-terminal GST; dsDNA, one strand shown
# T7 sequence: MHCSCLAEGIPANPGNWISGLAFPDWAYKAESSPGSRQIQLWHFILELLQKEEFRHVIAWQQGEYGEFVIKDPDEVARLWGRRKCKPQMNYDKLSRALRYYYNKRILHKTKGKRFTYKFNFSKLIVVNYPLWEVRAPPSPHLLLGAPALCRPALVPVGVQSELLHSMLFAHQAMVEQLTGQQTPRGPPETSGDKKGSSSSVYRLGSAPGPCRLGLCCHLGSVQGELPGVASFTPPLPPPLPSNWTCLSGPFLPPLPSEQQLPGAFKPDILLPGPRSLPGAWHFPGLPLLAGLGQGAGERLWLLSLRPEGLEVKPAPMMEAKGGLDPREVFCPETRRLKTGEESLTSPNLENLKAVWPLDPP
# Summary of the method: as §1
# ETS2 = molecular target: T8, ETS2 (Homo sapiens, UniProt P15036 1-469); settings: protein: recombinant; tags: N-terminal GST; dsDNA, one strand shown
# T8 sequence: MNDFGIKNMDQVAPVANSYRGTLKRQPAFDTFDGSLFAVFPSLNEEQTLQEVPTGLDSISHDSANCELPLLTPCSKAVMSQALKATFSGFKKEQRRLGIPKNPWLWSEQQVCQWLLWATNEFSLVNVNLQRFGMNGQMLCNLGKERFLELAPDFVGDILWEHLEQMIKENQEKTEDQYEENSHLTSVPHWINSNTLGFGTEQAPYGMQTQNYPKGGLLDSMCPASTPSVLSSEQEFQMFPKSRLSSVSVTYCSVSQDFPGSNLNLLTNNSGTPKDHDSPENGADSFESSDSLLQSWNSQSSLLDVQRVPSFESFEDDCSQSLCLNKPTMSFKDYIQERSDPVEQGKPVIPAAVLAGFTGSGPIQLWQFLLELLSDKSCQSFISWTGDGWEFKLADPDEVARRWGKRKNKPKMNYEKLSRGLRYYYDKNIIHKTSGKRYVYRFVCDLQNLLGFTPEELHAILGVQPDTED
# Summary of the method: as §1
# SPDEF = molecular target: T9, SPDEF (Homo sapiens, UniProt O95238 1-335); settings: protein: recombinant; tags: N-terminal GST; dsDNA, one strand shown
# T9 sequence: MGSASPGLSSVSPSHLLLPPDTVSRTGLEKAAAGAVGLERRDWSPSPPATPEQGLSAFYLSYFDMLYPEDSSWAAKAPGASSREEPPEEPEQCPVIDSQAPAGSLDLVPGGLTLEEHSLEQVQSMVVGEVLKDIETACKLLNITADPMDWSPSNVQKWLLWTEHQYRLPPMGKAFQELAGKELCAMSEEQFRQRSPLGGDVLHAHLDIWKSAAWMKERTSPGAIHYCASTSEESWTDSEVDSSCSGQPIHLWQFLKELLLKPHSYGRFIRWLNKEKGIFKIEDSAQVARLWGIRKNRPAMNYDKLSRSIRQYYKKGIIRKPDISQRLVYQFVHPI
# Summary of the method: as §1
# ETV7 = molecular target: T10, ETV7 (Homo sapiens, UniProt Q9Y603 1-341); settings: protein: recombinant; tags: N-terminal GST; dsDNA, one strand shown
# T10 sequence: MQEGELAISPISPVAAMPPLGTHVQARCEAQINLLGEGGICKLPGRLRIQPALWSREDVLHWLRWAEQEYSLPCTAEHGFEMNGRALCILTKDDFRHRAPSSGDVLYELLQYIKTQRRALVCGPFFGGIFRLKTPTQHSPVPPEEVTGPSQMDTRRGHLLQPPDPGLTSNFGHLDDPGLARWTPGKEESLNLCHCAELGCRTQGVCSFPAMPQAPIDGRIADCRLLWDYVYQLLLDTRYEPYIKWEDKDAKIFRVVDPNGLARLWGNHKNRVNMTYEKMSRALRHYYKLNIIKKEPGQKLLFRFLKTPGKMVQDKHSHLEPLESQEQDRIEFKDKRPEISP
# Summary of the method: as §1
# ELF5 = molecular target: T11, ELF5 (Homo sapiens, UniProt Q9UKW6-2 1-255); settings: protein: recombinant; tags: N-terminal GST; dsDNA, one strand shown
# T11 sequence: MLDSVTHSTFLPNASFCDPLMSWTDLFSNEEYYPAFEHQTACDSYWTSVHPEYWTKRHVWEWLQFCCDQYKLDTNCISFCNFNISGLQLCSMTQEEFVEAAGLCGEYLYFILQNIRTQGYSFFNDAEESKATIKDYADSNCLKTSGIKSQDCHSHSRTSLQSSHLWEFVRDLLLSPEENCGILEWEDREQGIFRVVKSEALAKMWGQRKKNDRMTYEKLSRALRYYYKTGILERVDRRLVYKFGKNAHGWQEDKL
# Summary of the method: as §1
# ETV3 = molecular target: T12, ETV3 (Homo sapiens, UniProt P41162-2 1-143); settings: protein: recombinant; tags: N-terminal GST; dsDNA, one strand shown
# T12 sequence: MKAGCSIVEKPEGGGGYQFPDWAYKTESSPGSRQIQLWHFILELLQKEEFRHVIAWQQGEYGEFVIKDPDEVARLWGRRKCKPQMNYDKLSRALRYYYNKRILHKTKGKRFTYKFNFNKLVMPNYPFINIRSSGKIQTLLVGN
# Summary of the method: as §1
# ETV6 = ETV6 (Homo sapiens, UniProt P41212 1-452); settings: protein: recombinant; tags: N-terminal GST; dsDNA, one strand shown
# Summary of the method: as §1
# Chain of ETV1 (P50549 whole entry): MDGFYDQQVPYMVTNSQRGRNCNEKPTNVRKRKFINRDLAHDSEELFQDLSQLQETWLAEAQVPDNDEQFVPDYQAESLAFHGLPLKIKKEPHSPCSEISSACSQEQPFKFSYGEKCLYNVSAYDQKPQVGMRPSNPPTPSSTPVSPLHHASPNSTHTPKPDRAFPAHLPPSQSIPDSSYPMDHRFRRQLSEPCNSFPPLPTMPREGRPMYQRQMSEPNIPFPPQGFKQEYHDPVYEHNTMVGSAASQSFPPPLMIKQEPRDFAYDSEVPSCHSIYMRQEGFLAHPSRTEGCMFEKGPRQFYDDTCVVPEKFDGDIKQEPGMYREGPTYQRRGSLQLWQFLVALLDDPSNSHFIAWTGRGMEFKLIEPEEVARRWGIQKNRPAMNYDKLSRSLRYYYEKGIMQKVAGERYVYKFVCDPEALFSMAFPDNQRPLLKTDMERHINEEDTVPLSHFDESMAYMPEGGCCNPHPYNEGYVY
# Chain of CRX (O43186 whole entry): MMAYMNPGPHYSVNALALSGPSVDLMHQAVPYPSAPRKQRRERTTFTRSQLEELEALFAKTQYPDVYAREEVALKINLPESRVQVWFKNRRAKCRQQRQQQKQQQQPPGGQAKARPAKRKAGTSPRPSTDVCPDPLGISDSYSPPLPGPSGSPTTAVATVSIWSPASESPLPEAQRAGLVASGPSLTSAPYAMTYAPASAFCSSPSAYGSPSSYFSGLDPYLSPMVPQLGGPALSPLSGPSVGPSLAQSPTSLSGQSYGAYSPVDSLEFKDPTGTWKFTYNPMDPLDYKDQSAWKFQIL
# Chain of ELF4 (Q99607 whole entry): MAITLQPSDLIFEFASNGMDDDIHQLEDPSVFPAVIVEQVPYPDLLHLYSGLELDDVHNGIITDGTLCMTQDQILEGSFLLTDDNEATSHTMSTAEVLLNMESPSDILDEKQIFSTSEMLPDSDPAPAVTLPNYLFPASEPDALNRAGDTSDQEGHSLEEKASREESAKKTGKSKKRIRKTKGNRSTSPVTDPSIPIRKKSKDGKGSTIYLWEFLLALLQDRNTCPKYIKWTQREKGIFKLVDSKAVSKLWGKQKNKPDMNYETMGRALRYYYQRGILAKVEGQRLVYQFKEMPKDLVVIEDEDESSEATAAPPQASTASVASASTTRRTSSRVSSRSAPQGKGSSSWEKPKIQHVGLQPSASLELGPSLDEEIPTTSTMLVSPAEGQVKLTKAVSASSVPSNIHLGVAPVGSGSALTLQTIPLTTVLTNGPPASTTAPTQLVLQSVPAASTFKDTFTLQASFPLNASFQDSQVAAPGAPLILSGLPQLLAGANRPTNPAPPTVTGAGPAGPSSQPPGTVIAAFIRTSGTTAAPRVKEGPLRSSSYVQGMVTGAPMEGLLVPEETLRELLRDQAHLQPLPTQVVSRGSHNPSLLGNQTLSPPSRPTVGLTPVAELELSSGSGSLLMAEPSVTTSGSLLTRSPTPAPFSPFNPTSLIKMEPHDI
# Chain of ETV5 (P41161 whole entry): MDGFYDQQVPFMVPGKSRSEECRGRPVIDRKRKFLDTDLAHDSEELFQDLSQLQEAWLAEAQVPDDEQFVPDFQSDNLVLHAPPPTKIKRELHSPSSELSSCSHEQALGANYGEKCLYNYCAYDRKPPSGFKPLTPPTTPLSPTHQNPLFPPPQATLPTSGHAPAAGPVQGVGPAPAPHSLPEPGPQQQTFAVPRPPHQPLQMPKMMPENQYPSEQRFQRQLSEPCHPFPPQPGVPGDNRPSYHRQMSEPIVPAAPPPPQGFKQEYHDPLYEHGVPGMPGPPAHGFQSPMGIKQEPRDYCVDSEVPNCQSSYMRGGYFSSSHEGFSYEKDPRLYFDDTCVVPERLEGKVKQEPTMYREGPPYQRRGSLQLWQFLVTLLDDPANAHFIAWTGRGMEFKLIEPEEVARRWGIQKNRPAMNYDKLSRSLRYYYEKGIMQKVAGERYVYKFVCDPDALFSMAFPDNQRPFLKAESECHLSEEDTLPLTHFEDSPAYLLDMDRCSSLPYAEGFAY
# Chain of ETV6 (P41212 whole entry): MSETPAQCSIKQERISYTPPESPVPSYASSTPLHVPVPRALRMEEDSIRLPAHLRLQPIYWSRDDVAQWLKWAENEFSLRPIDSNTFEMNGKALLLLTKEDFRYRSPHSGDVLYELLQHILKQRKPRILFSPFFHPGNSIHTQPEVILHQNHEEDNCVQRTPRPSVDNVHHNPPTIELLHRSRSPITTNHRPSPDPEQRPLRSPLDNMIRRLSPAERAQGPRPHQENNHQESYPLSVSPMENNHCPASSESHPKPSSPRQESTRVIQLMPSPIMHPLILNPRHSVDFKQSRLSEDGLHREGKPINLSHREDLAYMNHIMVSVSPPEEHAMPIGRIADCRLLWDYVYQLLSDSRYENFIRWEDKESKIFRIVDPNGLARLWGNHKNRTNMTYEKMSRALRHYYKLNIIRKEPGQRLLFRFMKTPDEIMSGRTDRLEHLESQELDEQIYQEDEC
# Chain of HSF1 (Q00613 whole entry): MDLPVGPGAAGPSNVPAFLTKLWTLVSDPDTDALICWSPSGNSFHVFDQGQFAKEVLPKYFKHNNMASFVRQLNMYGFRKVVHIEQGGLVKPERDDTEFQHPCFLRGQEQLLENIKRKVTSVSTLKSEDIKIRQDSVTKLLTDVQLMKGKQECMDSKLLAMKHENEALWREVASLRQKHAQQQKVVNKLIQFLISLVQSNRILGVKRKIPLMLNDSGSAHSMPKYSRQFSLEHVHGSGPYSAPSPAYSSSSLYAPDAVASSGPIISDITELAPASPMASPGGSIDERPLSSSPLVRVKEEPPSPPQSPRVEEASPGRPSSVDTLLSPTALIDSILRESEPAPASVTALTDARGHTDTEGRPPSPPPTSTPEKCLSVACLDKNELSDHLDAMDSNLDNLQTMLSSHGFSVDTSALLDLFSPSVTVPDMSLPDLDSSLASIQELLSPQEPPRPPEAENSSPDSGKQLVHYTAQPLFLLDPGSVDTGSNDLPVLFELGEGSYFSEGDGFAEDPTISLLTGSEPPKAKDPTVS
sequence,measurement,setting,value
TAAATT,binding signal,FEV,"1.25 fold enrichment (6-mer frequency, TF over GST control)"
same,binding signal,ETV5,"1.26 fold enrichment (6-mer frequency, TF over GST control)"
same,binding signal,HSF1,"1.51 fold enrichment (6-mer frequency, TF over GST control)"
same,binding signal,SPIC,"1.25 fold enrichment (6-mer frequency, TF over GST control)"
same,binding signal,ELF4,"1.17 fold enrichment (6-mer frequency, TF over GST control)"
same,binding signal,ELK4,"1.31 fold enrichment (6-mer frequency, TF over GST control)"
same,binding signal,ETV2,"1.34 fold enrichment (6-mer frequency, TF over GST control)"
same,binding signal,ELF3,"1.32 fold enrichment (6-mer frequency, TF over GST control)"
same,binding signal,CRX,"1.76 fold enrichment (6-mer frequency, TF over GST control)"
same,binding signal,ETV1,"1.17 fold enrichment (6-mer frequency, TF over GST control)"
same,binding signal,ERF,"1.3 fold enrichment (6-mer frequency, TF over GST control)"
same,binding signal,ETV3L,"1.32 fold enrichment (6-mer frequency, TF over GST control)"
same,binding signal,ETS2,"1.17 fold enrichment (6-mer frequency, TF over GST control)"
same,binding signal,SPDEF,"1.21 fold enrichment (6-mer frequency, TF over GST control)"
same,binding signal,ETV7,"1.27 fold enrichment (6-mer frequency, TF over GST control)"
same,binding signal,ELF5,"1.19 fold enrichment (6-mer frequency, TF over GST control)"
same,binding signal,ETV3,"1.21 fold enrichment (6-mer frequency, TF over GST control)"
same,binding signal,ETV6,"1.28 fold enrichment (6-mer frequency, TF over GST control)"
